Assay outcomes from PubChem BioAssay.
The sample as a whole holds a higher share of hits than the screen did.
TDP1 cell CPT: DT40-hTDP1 cell growth loss with CPT. AID 686979. chicken DT40 Tdp1-/-;hTDP1 cells + 20 nM CPT, ATP luminescence, 48 h. 420,000 compounds, 12% hits. Potency, µM (highest dose often 46.2 µM), hits mostly inhibitors; also: nearly all actives have a fitted effect of over 55% in size
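Cell growth measured by CellTiter-Glo luminescence after a minimum 48 h, 37 C compound exposure with 20 nM CPT in Tdp1-knockout DT40 cells stably expressing hTDP1, seeded 400/well; qHTS titration format.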
HT1080 IDH1KD tx: HT-1080 IDH1 knockdown cell toxicity (counter line) | 360,000 compounds, 2% hits | HT-1080 IDH1 knockdown viability, ATP luminescence, 48 h | Potency, µM (series often up to 46.1 µM), usual class: cytotoxic
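Using the IDH1-knockdown HT-1080 line run in the same batch and compound series as the NT line, viability after 48 h at 37 °C was determined by CellTiter-Glo luminescence and expressed as % activity.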
ALOX12 inh: blocks human arachidonate 12S-lipoxygenase; P18054; Potency, µM (highest dose often 108 µM), most hits filed as inhibitors; purified 12hLO, xylenol orange hydroperoxide absorbance; 580,000 compounds, 1.1% hits; AID 1671190
Target sequence (P18054 whole entry, looked up): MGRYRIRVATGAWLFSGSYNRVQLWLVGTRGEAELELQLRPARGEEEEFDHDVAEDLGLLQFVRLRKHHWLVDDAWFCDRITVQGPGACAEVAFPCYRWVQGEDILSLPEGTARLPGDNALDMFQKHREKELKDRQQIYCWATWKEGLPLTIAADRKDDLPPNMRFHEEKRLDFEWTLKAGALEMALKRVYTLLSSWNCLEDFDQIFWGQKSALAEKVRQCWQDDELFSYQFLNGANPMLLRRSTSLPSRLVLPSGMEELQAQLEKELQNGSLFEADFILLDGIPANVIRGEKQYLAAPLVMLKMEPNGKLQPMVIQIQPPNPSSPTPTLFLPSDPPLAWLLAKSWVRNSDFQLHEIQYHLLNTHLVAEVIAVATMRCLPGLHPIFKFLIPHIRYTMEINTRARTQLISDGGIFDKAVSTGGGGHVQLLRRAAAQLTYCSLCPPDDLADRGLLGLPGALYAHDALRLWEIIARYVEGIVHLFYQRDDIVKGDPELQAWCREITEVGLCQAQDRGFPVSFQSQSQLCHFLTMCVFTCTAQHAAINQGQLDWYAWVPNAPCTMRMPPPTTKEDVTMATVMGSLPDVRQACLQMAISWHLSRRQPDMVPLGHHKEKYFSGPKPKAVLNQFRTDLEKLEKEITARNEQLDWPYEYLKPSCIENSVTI
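Purified human 12hLO (150 nM final) in 25 mM Hepes, 0.01% Triton X-100, pH 7.0 was preincubated 15 min at room temperature with compound. Then 40 uM arachidonic acid was added, 30 min. Hydroperoxide was read by Fe-XO absorbance ratio 573/405 nm.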
IL-1B inflam inh: inhibitors of inflammasome signaling (IL-1 beta secretion); 360,000 compounds, 4.7% hits; THP-1 LPS/ATP IL-1B secretion, AlphaLISA, 16 h; active compounds read low; activity change, % at 57.5 µM; in the data active = activity change below about -50%; inconclusive = mostly about -30% to -49%
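Secreted IL-1B measured by AlphaLISA bead assay after 16 h compound exposure of THP-1 cells; compounds (final up to 57.5 uM) added 1 h before LPS (250 ng/mL) and ATP (1.25 mM) stimulation; lower signal means less secretion.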
HT1080NT lethal: kills 2HG-producing HT-1080-NT fibrosarcoma cells. HT-1080-NT fibrosarcoma viability, CellTiter-Glo ATP luminescence, 48 h. Potency, µM (doses to about 46.1 µM), hits mostly cytotoxic. 360,000 compounds, 1.6% hits. AID 686970;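 also: NT is the 2HG producing partner of a matched IDH1 knockdown line; nearly all actives have a fitted effect of over 55% in size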
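Luminescent CellTiter-Glo readout after 48 hours of compound exposure at 37 degrees C defined viability of HT-1080-NT cells. Activity was normalized to DMSO wells and cell-free media wells; concentration-response curves were fitted and assigned curve classes.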
DT40 TDP1 no CPT: qHTS for Inhibitors of human tyrosyl-DNA phosphodiesterase 1 (TDP1): qHTS in cells in absence of CPT | DT40 Tdp1-/- hTDP1 cells, no CPT, ATP luminescence, 48 h | AID 686978, 2013 | Potency, µM (doses to about 46.2 µM), most hits filed as inhibitors | 420,000 compounds, 15% hits; also: nearly all actives have a fitted effect of over 55% in size
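Readout: luminescence from CellTiter-Glo after 30 min in the dark at RT. Cells: DT40 Tdp1-/- with stable hTDP1, 400/well. Exposure: compounds alone, ≥48 hr, 37 °C.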
Large screens that a line does not name were inactive. Unless noted, calls follow the shape of the dose curve; as a rule, active = well fitted curve in the direction sought with a large enough effect; inconclusive = small, poorly fitted or top-dose-only effect, or another doubt; inactive = no such curve, though single readings can be large; an effect the other way counts as inactive or inconclusive.

CCCN1C(=O)Cc2ccccc2C1C(=O)O (stereo not drawn)	none (no result: TDP1 cell CPT, HT1080 IDH1KD tx, IL-1B inflam inh, HT1080NT lethal, DT40 TDP1 no CPT)
O=C(CCNS(=O)(=O)c1ccc2c(c1)CCN2C(=O)C1CC1)N1CCN(c2ccc(F)cc2)CC1	TDP1 cell CPT 3.3µM, DT40 TDP1 no CPT 9.2µM (no result: HT1080 IDH1KD tx, IL-1B inflam inh, HT1080NT lethal)
Cc1sc2nc(C(C)C)nc(SCC(=O)NC3CC3)c2c1C	TDP1 cell CPT 16µM, DT40 TDP1 no CPT 16µM
CCOC(=O)c1c(NC(=S)Nc2ccccc2)sc2c1CC(C)(C)SC2	TDP1 cell CPT 16µM, ALOX12 inh inconclusive, DT40 TDP1 no CPT inconclusive
Cc1ccccc1NC(=O)CSc1ccc(N2CCC(C(=O)N3CCCCC3)CC2)nn1	none (no result: TDP1 cell CPT, HT1080 IDH1KD tx, IL-1B inflam inh, HT1080NT lethal, DT40 TDP1 no CPT)
CCN(CC)c1ccc(NC(=O)C2=CCN(S(=O)(=O)c3ccc(F)cc3)CC2)c(C)c1	TDP1 cell CPT 18.4µM, DT40 TDP1 no CPT 18.4µM
Cc1csc(Sc2ccc(C(=O)OCC(=O)Nc3ccc(OC(F)(F)F)cc3)cc2[N+](=O)[O-])n1	DT40 TDP1 no CPT inconclusive
CCCc1sc(N2CCCC(C(N)=O)C2)nc1-c1ccccc1 (stereo not drawn)	TDP1 cell CPT inconclusive, DT40 TDP1 no CPT 18µM
COc1ccc(NC(=O)c2cc3cccc(OC)c3oc2=Nc2ccc(C(=O)O)cc2)cc1OC	TDP1 cell CPT 9.2µM, DT40 TDP1 no CPT 13µM
O=C(OCC(=O)N1CCN(C(=O)c2ccco2)CC1)c1ccccc1C(=O)c1ccccc1	none
Cc1ccc(C)c(OCCn2cc(C(=O)c3ccco3)c3ccccc32)c1	TDP1 cell CPT 20.6µM, DT40 TDP1 no CPT 13µM (no result: HT1080 IDH1KD tx, IL-1B inflam inh, HT1080NT lethal)
COc1ccc2[nH]c(-c3ccc(C)cc3)cc(=O)c2c1	TDP1 cell CPT 13µM, HT1080 IDH1KD tx 23.1µM, HT1080NT lethal inconclusive, DT40 TDP1 no CPT 16.4µM (no result: ALOX12 inh)
CN1CCN(c2ncc3c(n2)CCN(Cc2ccc(Br)s2)C3)CC1	TDP1 cell CPT 23.1µM, DT40 TDP1 no CPT 14.6µM (no result: HT1080 IDH1KD tx, IL-1B inflam inh, HT1080NT lethal)
CCOC(=O)c1cnc(SCC(=O)Nc2ccc(C)c(Cl)c2)nc1N	none (no result: TDP1 cell CPT, HT1080 IDH1KD tx, IL-1B inflam inh, HT1080NT lethal, DT40 TDP1 no CPT)
COc1ccc(N2CCN(C(=O)CCNS(=O)(=O)c3ccc4c(c3)CCN4C(=O)C3CC3)CC2)cc1	TDP1 cell CPT 13µM, DT40 TDP1 no CPT 18µM (no result: HT1080 IDH1KD tx, IL-1B inflam inh, HT1080NT lethal)
Cc1cc(C(=O)CSc2nc3ccccc3o2)c(C)n1C1CC1	TDP1 cell CPT 20.6µM, IL-1B inflam inh inconclusive, DT40 TDP1 no CPT 14.6µM
CN(C)c1ccc(NC(=S)c2ccccn2)cc1	TDP1 cell CPT 4.61µM, HT1080 IDH1KD tx inconclusive, ALOX12 inh inconclusive, HT1080NT lethal inconclusive, DT40 TDP1 no CPT 5.17µM
CCN1C(=O)[C@H]2[C@@H](c3ccc(-c4ccc(F)cc4)c(OC)c3)N[C@@](C)(C(=O)OC)[C@H]2C1=O	TDP1 cell CPT 13µM, ALOX12 inh 11µM, DT40 TDP1 no CPT inconclusive
O=C(CC1Sc2ccccc2NC1=O)NCc1ccccc1 (stereo not drawn)	none
CCOC(=O)c1sc(-c2ccc(OC)c(OC)c2)cc1NC(=O)c1ccco1	none (no result: TDP1 cell CPT, HT1080 IDH1KD tx, IL-1B inflam inh, HT1080NT lethal, DT40 TDP1 no CPT)
Oc1ccccc1-c1cc(-c2ccc(F)cc2)n[nH]1	TDP1 cell CPT inconclusive, HT1080 IDH1KD tx 18µM, ALOX12 inh inconclusive, HT1080NT lethal inconclusive, DT40 TDP1 no CPT 15µM
C[n+]1c(/C=C/c2ccc3c(c2)OCO3)ccc2ccccc21	none
Cc1ccc(NCC(O)Cn2c3ccccc3n3c(=O)cc(C)c(C#N)c23)cc1C (stereo not drawn)	none (no result: TDP1 cell CPT, HT1080 IDH1KD tx, IL-1B inflam inh, HT1080NT lethal, DT40 TDP1 no CPT)
Nc1nccnc1C(=O)NCCc1cccc(Cl)c1	none (no result: TDP1 cell CPT, HT1080 IDH1KD tx, IL-1B inflam inh, HT1080NT lethal, DT40 TDP1 no CPT)
Cn1nc(-c2ccccc2)c(CO)c1Oc1cccc(C(F)(F)F)c1	TDP1 cell CPT inconclusive, DT40 TDP1 no CPT inconclusive
